Screening data deposited in PubChem by several laboratories.
AddAB inh: less growth of phage-infected E. coli with AddAB. E. coli expressing H. pylori AddAB, absorbance growth. 330,000 tested, 0.29% active. inhibition, % at 11.9 µM; in the data active = inhibition above about 12%;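 note: 0% = vehicle wells of infected cells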
E coli growth-1: blocks Escherichia coli growth; OD600, 23 h; hits give low values; OD600 absorbance (concentration not given with the values); 330,000 tested, 0.21% active;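 active = OD600 absorbance below the run mean of sample wells minus 3.6 SD, in any replicate, cut at about 0.56 in these data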
Tat transport: inhibitors of E. coli Tat protein transport; E. coli MC4100 TorA-mCherry Tat export, fluorescence; inhibition, % at 10 µM; 340,000 tested, 0.036% active; AID 488895;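 active = mean replicate inhibition at least 50% and at least half of replicates individually reaching 50%; inconclusive = only one of the two criteria met; inactive = neither criterion met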;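 note: exported cargo escapes ClpAP degradation while cytoplasmic cargo is degraded and loses fluorescence; 0% = median of neutral control wells and 100% = median of NaSCN control wells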
E coli growth-2: reduces bacterial viability in AddAB counter-screen; 330,000 tested, 0.27% active; inhibition, % at 11.9 µM; E. coli V3065 growth, OD600 absorbance, 18 h;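 active = inhibition above the campaign's mean inhibition across all tested compounds plus 3 SD, cut at about 9.9% in these data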;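 note: uninfected addAB+ strain grown without phage in ampicillin broth; 0% = DMSO wells and 100% = ciprofloxacin 0.95 µg/ml wells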
phage Ecoli inh: E. coli growth loss with phage present. growth absorbance. inhibition, % at 11.9 µM. 360,000 tested, 0.26% active; in the data active = inhibition above about 11%
AddAB conf: confirmation screen: growth loss of phage-infected E. coli expressing H. pylori AddAB. shares compounds with AddAB inh. 880 tested, 64% active. inhibition, % at 11.9 µM. AID 488942. E. coli V3065 expressing H. pylori AddAB, T4 phage, OD; T4 phage with gene 2 nonsense mutations;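 active = mean inhibition above a set limit taken from the earlier primary screen, cut at about 13% in these data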;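 note: higher means less bacterial growth since AddAB block lets phage replicate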
RecBCD counter: AddAB counter-screen: growth loss of RecBCD+ E. coli infected with mutant T4 phage; shares compounds with AddAB inh; E. coli V66 + mutant T4 phage, OD growth; inhibition, % at 11.9 µM; 880 tested, 73% active; AID 488955;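 active = mean inhibition above the mean of solvent-only control wells plus 3 SD, cut at about 4% in these data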;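 note: optical density read after an 18 h incubation at 37 °C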
Bact viability: reduces bacterial viability, AddAB inhibitor counter-screen | inhibition, % at 11.9 µM | 880 tested, 35% active | shares compounds with AddAB inh | AID 488956 | absorbance (AddAB counterscreen); in the data active = inhibition above about 25%
The depositor's hits bear a star; ? = inconclusive; . = no result given. Sampled rows, rich in hits. Any-hit rate of the full collection: about 0.5%.

SMILES	AddAB inh	E coli growth-1	Tat transport	E coli growth-2	phage Ecoli inh	AddAB conf	RecBCD counter	Bact viability
CN1CC(C(=O)N[C@]2(C)O[C@@]3(O)C4CCCN4C(=O)C(Cc4ccccc4)N3C2=O)CC2c3cccc4[nH]cc(c34)CC21 (stereo partly drawn)	.	0.69	.	.	.	.	.	.
NNC(=O)c1cccc(Cn2cc(Br)c([N+](=O)[O-])n2)c1	27*	0.64	-3	24*	9	97*	12*	67*
NC1CCN(c2nc3c(cc2F)c(=O)c(C(=O)O)cn3-c2ccc(F)cc2F)C1 (stereo not drawn)	101*	0.07*	72*	102*	101*	97*	100*	100*
CN(Cc1ccccc1C#N)S(=O)(=O)c1cccs1	4	0.7	7	2	5	.	.	.
CCC(=O)NC(C)c1cc(Cl)c2cccnc2c1O (stereo not drawn)	-4	0.69	0	-4	7	.	.	.
CCCn1c(NC(=O)c2ccc([N+](=O)[O-])o2)nc2ccccc21	15*	0.63	-5	8	11	58*	4.7*	15
CN1CCN(c2ccccc2NC(=O)c2ccc([N+](=O)[O-])o2)CC1	27*	0.56	-6	25*	.	101*	11*	38*
CCOC(=O)CC1C(C(=O)OCC)ON2OC(C(=O)OC)C(C(=O)OCC)C12 (stereo not drawn)	46*	0.67	-4	21*	1	-3	1	-2
CCn1cc(C(=O)O)c(=O)c2cc(F)c(N3CCN(S(=O)(=O)c4ccc5c(c4)OCCO5)CC3)cc21	94*	0.083*	-6	48*	7	101*	13*	99*
c1ccc(C2CNCCN2CCc2cccc3ccccc23)cc1 (stereo not drawn)	.	0.65	.	.	.	.	.	.
CC(NC(=O)CN1CCOCC1)c1ccc(F)cc1 (stereo not drawn)	15*	0.65	-5	16*	1	2	0	-2
COc1ccc(S(=O)(=O)N(C)CC2Oc3ccc(NS(=O)(=O)c4ccc(F)cc4)cc3C(=O)N(C(C)CO)CC2C)cc1 (stereo not drawn)	.	0.65	.	.	.	.	.	.
O=C(O)c1ccc(N/N=C/C=C/c2ccc([N+](=O)[O-])o2)cc1	14*	.	1	9	8	31*	4	9
Cc1ccc(-c2nc3ccccc3c(=O)n2O)cc1	-1	0.64	2	-2	-1	.	.	.
CCCCOc1ccc(Cc2cnc(N)nc2N)cc1	14*	0.34*	-16	12*	10	13*	9.2*	7
Cc1ccc(S(=O)(=O)N2CCC(C(=O)NNC(=O)c3ccccc3O)CC2)cc1C	14*	0.7	-8	9	7	12	9.4*	13
CCN1/C(=C/C=C/C=C/C=C/c2sc3ccccc3[n+]2CC)Sc2ccccc21	-1	0.85	-9	-2	2	.	.	.
Fc1ccc(NC(=S)NC2CCN(Cc3ccccc3)CC2)cc1	2	0.67	-3	3	5	.	.	.
CC1CN(C(C)CO)C(=O)c2cc(NC(=O)Nc3ccc4c(c3)OCO4)ccc2OC1CN(C)S(C)(=O)=O (stereo not drawn)	.	0.72	.	.	.	.	.	.
O=C(O)c1cn(-c2ccc(N3CCCC3)c(F)c2)c2c(F)c(F)c(F)cc2c1=O	22*	0.46*	-8	17*	0	21*	-2	5
COc1cccc(C(=O)Nc2nnc(-c3cccs3)o2)c1	12*	0.56	5	-2	3	9	5.7*	0
CS(=O)(=O)N1CCN(c2ccccc2NC(=O)c2ccc([N+](=O)[O-])o2)CC1	1	0.69	0	0	1	.	.	.
COc1ccc(C2CC(=O)C=C(c3cc(F)ccc3OC)C2)cc1 (stereo not drawn)	.	0.7	.	.	.	.	.	.
CC1=NN(C(=O)c2ccc(Cn3ccc([N+](=O)[O-])n3)cc2)C(O)(C(F)(F)F)C1 (stereo not drawn)	14*	0.73	5	7	5	3	1	-1
O=C(O[C@@H]1OC2COC(=O)c3cc(O)c(O)c(O)c3-c3c(cc(O)c(O)c3O)C(=O)O[C@@H]([C@H]1O)[C@@H]2O)c1cc(O)c(O)c(O)c1	22*	.	-1	23*	.	20*	14*	10
SMILES	AddAB inh	E coli growth-1	Tat transport	E coli growth-2	phage Ecoli inh	AddAB conf	RecBCD counter	Bact viability
Cn1c(OCc2cccnc2)nc2c1c(=O)n(Cc1ccc(Br)cc1)c(=O)n2C	23*	0.69	-2	84*	2	0	1	1
COc1ccc(NC(=O)N(C)CC2Oc3ccc(NC(=O)Cc4ccccc4)cc3CC(=O)N(C(C)CO)CC2C)cc1 (stereo not drawn)	.	0.68	.	.	.	.	.	.
O=C(CCN1CCN(c2ccccc2)CC1)NN=Cc1ccccc1OC(F)F	.	0.68	.	.	.	.	.	.
O=C(NCc1ccco1)c1ccc([N+](=O)[O-])o1	35*	.	-2	9	8	76*	6.6*	15
COc1ccc(S(=O)(=O)N2CCOC2CNC(=O)C(=O)NCCc2ccccc2)cc1C (stereo not drawn)	43*	0.81	-12	15*	4	0	-1	-2
CC(=NNC(=O)c1cccnc1)c1cccc([N+](=O)[O-])c1	.	0.68	.	.	.	.	.	.
CCc1ccc(S(=O)(=O)N=C2C=C(Sc3ncn[nH]3)C(=O)c3ccccc32)cc1	.	0.68	.	.	.	.	.	.
O=C(c1ccccc1)c1c2c(cc3sc4ccccc4[n+]13)-c1cccc3cccc-2c13	16*	0.48*	7	5	7	89*	1	19
O=C(NNC(=O)c1cc2ccccc2o1)c1ccncc1	-2	0.64	5	-1	4	.	.	.
[O-][n+]1cccc2c(Br)cc(Br)c(O)c21	40*	0.24*	-7	40*	43*	38*	47*	41*
Cc1ccc(S(=O)(=O)N/N=C\c2ccc([N+](=O)[O-])o2)cc1C	25*	.	11	16*	9	100*	9.5*	41*
CCn1nnc(NC(=O)c2ccc([N+](=O)[O-])o2)n1	19*	0.56	-11	11*	7	61*	6.5*	12
COc1ccc(-c2nnc(NC(=O)c3ccc(F)cc3)o2)cc1	15*	0.55	7	5	4	17*	12*	5
NC(Cc1cccc2ccccc12)=NOC(=O)c1ccc2c(c1)OCO2	.	0.69	.	.	.	.	.	.
Cc1ccc(-c2ccc(C3C4C=CCC[C@@]4(C)C(=O)N3Cc3ccccc3)c(F)c2)cc1 (stereo partly drawn)	.	0.72	.	.	.	.	.	.
Cc1nnc(SCC(=O)NCc2ccc3c(c2)OCO3)s1	19*	0.68	-14	44*	1	-6	0	-4
CC(C)(C)OC(=O)NC(Cc1ccccc1)C(=O)NC(CO)C(O)C1CC1C(=O)N1CCCC1 (stereo not drawn)	.	0.66	.	.	.	.	.	.
